Experimental data reported in PubChem BioAssay (NCATS).
Results filed as inconclusive are left out. Activity calls are given as the source filed them. Unless noted, calls follow the shape of the dose curve; as a rule, active = well fitted curve in the direction sought with a large enough effect; inconclusive = small, poorly fitted or top-dose-only effect, or another doubt; inactive = no such curve, though single readings can be large; an effect the other way counts as inactive or inconclusive.

Columns and labels:
[1] = Cell Viability - BJ (AID 421; calls by dose curve;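 also: potency is read from the fitted curve at half-maximal effect; cells exposed to compound for 40 hours at 37 °C before readout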); conditions: BJ fibroblast viability, qHTS
Method in brief: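 Luminescent ATP signal (CellTiter-Glo, 20 min at room temperature) served as the read-out of viable BJ cells after 40 hours of compound treatment. Responses were scaled between DMSO and 100 uM tamoxifen, and AC50 values were obtained by Hill modeling.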

[2] = Cell Viability - Jurkat (AID 426;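 active = dose-dependent loss of cell ATP signal giving a full or clear fitted curve, ranked by lower potency value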;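 also: potency is read from the fitted curve at half-maximal effect; cells exposed to compound for 40 hours at 37 °C before ATP read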); conditions: qHTS
Method in brief: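 Luminescent ATP read-out (CellTiter-Glo, 20 min at room temperature) after 40 hr compound exposure at 37 °C of Jurkat E6-1 cells, 5000/well. Decreased ATP taken as cytotoxicity; AC50 from standard Hill equation.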

[3] = Cell Viability - Hek293 (AID 427;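 active = compounds whose dose-response curve shows a full or clear partial loss of cell viability, called from curve shape rather than a numeric limit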;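 also: potency is read from the fitted curve at half-maximal effect; cells exposed to compound for 40 hours at 37 °C before reading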); conditions: qHTS
Method in brief: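 Luminescent ATP read-out (CellTiter-Glo, 20 min RT) after 40 hr compound exposure at 37 °C in complete medium. Signal normalized to DMSO (basal) and 100 uM tamoxifen (100% inhibition); concentration-response fitted with the standard Hill equation to give AC50.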

[4] = Cell Viability - HepG2 (AID 433; calls by dose curve;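 also: potency is read from the fitted curve at half-maximal effect; potency for ATP loss meaning cytotoxicity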); conditions: qHTS
Method in brief: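 Read-out is luciferase-based quantitation of cellular ATP as a measure of viable HepG2 cells after 40 h treatment at 37 °C. Signal decrease is scaled between DMSO-only and 100 uM tamoxifen controls, with AC50 fitted by the Hill equation.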

[5] = Cell Viability - MRC5 (AID 434; calls by dose curve;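 also: potency is read from the fitted curve at half-maximal effect; cells exposed to compound for 40 hours at 37 °C; potency reflects cytotoxicity seen as loss of intracellular ATP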); conditions: MRC5 lung fibroblast viability, qHTS
Method in brief: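 ATP luminescence read-out (CellTiter-Glo, 20 min RT) after 40 hr, 37 °C compound exposure of 1500 MRC5 cells/well. Data normalized to DMSO (basal) and 100 uM tamoxifen (100% inhibition); AC50 from standard Hill equation.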

[6] = Cell Viability - SK-N-SH (AID 435; calls by dose curve; also: potency is read from the fitted curve at half-maximal effect); conditions: SK-N-SH neuroblastoma cell viability qHTS
Method in brief: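 Luminescent ATP signal served as the viability read-out after 40 hours of compound treatment of human neuroblastoma SK-N-SH cells. Concentration-response data, scaled between DMSO and 100 uM tamoxifen, gave AC50 values by standard Hill modeling.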

[7] = Cell Viability - N2a (AID 540); conditions: N2a mouse neuroblastoma cell viability; activity change, negative = cytotoxicity: at 92.2 µM (top of the series);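 also: plate controls were DMSO alone for no effect and tamoxifen control for full effect; nearly all actives have a fitted effect of over 45% in size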
Method in brief: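 N2a mouse neuroblastoma, 1500 cells/well, 5 hr settle; compound 40 hr, 37 °C; CellTiter-Glo 20 min RT; luminescence; Hill-fit AC50.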

[8] = Cell Viability - NIH 3T3 (AID 541); conditions: NIH 3T3 cell viability, qHTS; activity change, negative = cytotoxicity: at 92.2 µM (top of the series);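 also: plate controls were DMSO alone for no effect and tamoxifen positive control for full effect; nearly all actives have a fitted effect of over 25% in size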
Method in brief: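 qHTS format; 40 hr compound exposure, 37 °C; CellTiter-Glo luminescence (cellular ATP) read-out after 20 min at RT. Decrease in ATP = cytotoxicity; AC50 from standard Hill fit.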

[9] = Cell Viability - HUV-EC-C (AID 542); conditions: HUV-EC-C endothelial cell viability, qHTS; series mostly up to 92.2 µM; also: % is scaled to controls: 0 for no effect and ±100 for the full control effect; nearly all actives have a fitted effect of over 35% in size
Method in brief: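 Luminescent ATP read-out (CellTiter-Glo, 20 min room temperature) after 40 hr compound treatment of HUV-EC-C cells at 37 °C. Concentration-response data fitted with the standard Hill equation to give AC50; tamoxifen and doxorubicin served as positive controls.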

[10] = Cell Viability - H-4-II-E (AID 543); conditions: H-4-II-E rat hepatoma viability; series mostly up to 92.2 µM; also: % is scaled to controls: 0 for no effect and ±100 for the full control effect; nearly all actives have a fitted effect of over 35% in size
Method in brief: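 qHTS, rat hepatoma H-4-II-E, 1500 cells/well; 40 hr compound exposure, 37 °C; CellTiter-Glo ATP luminescence after 20 min RT; AC50 by standard Hill fit.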

[11] = Cell Viability - SH-SY5Y (AID 544); conditions: SH-SY5Y neuroblastoma cell viability; viability change, negative = cytotoxic: at 92.2 µM (top of the series); also: nearly all actives have a fitted effect of over 55% in size
Method in brief: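 SH-SY5Y, 1500 cells/well, 5 hr pre-incubation 37 °C; cpd 40 hr 37 °C; CellTiter-Glo 20 min RT; luminescence (ATP) read. qHTS concentration-response, Hill fit → AC50. Tamoxifen, doxorubicin as positive controls.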

[12] = Cell Viability - Renal Proximal Tubule (AID 545); conditions: renal proximal tubule cells viability, primary cells of rat origin; series mostly up to 91.7 µM; also: nearly all actives have a fitted effect of over 40% in size
Method in brief: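 Luminescent ATP signal (CellTiter-Glo) served as the viability read-out after 40 hr compound exposure of freshly isolated rat proximal tubule cells at 37 °C. Concentration-dependent ATP loss was fitted with the Hill equation to give AC50.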

[13] = Cell Viability - Mesenchymal (AID 546); conditions: mesenchymal cells viability, qHTS; series mostly up to 91.7 µM;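 also: cells exposed to compound for 40 hours before reading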
Method in brief: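 Human renal mesenchymal cells (glomerulus-derived), 1000 cells/well, 5 hr 37 °C pre-incubation; compound 40 hr, 37 °C; CellTiter-Glo, 20 min RT; luminescence; AC50 via Hill equation.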

[14] = Cellular Toxicity (caspase-3) HepG2 (AID 654); conditions: HepG2 caspase-3 activation, luminescence; series mostly up to 92.2 µM;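 also: cells exposed to compound for 16 hours before reading; 0% = DMSO alone and 100% = caspase signal from 100 µM tamoxifen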
Method in brief: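 Luminescent Caspase-Glo 3/7 readout after 16 hr compound exposure of human hepatocellular carcinoma HepG2 cells at 37 °C; qHTS concentration-response, normalized DMSO = 0%, 100 uM tamoxifen = 100%; AC50 by standard Hill equation.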

[15] = Cellular Toxicity (caspase-3) Jurkat (AID 655); conditions: Jurkat caspase-3 activation, luminescence; caspase-3 activation: at 92.2 µM (top of the series), DMSO = 0%, tamoxifen = 100%;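 also: cells exposed to compound for 16 h at 37 °C before reading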
Method in brief: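 5000 Jurkat cells/well; compound 16 hr, 37 °C; Caspase-Glo 3/7 added, 20 min RT; luminescence read. Norm: DMSO = 0%, tamoxifen 100 uM = 100%. AC50, Hill model.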

[16] = Cellular Toxicity (caspase-3) HUV-EC-C (AID 656); conditions: HUV-EC-C cells, caspase-3 activation (apoptosis), vehicle = 0, 100 µM tamoxifen = 100%; series mostly up to 92.2 µM
Method in brief: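 qHTS; HUV-EC-C, 1000 cells/well; 5 hr settle, 16 hr cmpd, 37°C; Caspase-Glo 3/7, 20 min RT; luminescence. Norm: DMSO = 0%, tamoxifen 100 uM = 100%. Hill-fit AC50.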

[17] = Cellular Toxicity (caspase-3) SHSY5Y (AID 657); conditions: SH-SY5Y caspase-3 activation, DMSO zero, 10 µM staurosporine = 100%; series mostly up to 91.7 µM;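 also: cells exposed to compound for 16 hours at 37 °C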
Method in brief: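 qHTS, SH-SY5Y, 1500 cells/well, 5 h pre-incubation 37 °C; compound 16 h 37 °C; Caspase-Glo 3/7 1 h RT; luminescence. Norm.: DMSO = 0, 10 uM staurosporine = 100%. Hill fit → AC50.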

[18] = Cellular Toxicity (caspase-3) BJ (AID 658); conditions: BJ fibroblasts, luminescence, normalized: DMSO 0%, staurosporine 100%; series mostly up to 91.7 µM;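 also: cells exposed to compound for 16 hours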
Method in brief: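 qHTS, BJ fibroblasts, 1000 cells/well; 5 hr preincubation, 16 hr compound, 37 °C; Caspase-Glo 3/7 reagent, 1 hr RT; luminescence. DMSO = 0%, 10 uM staurosporine = 100%. Hill-equation AC50.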

[19] = target: Mitogen-activated protein kinase 10 (Mus musculus) (UniProt Q61831); assay: JNK3 AlphaScreen Assay (AID 530; active = well fitted curve in either direction with a large enough effect, not every such curve was filed as active;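 also: kinase came from lysate of stimulated human HepG2 cells; signal reports phosphorylation of biotinylated GST-cJun 1-79 at Ser73 with 10 µM ATP; % is scaled to controls: 0 for no effect and ±100 for the full control effect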); conditions: JNK3 lysate, c-Jun phosphorylation; series mostly up to 57.1 µM
Method in brief: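 HepG2 lysate (IL-1b/TNFa pre-activated) + biotin-GST-cJun 1-79 + anti-pSer73 cJun; cpd titration, 15 min RT; ATP 10 uM start; Tris pH 7.6, MgCl2, DTT, vanadate; beads in EDTA buffer; AlphaScreen.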

[20] = Cellular Toxicity (caspase-3) MRC-5 (AID 659); conditions: MRC-5 cells, luminescence, normalized: DMSO 0%, 10 µM staurosporine 100%; series mostly up to 91.7 µM
Method in brief: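 MRC-5 fibroblasts, 1500/well; 16 h cpd, 37 °C; Caspase-Glo 3/7, 1 h RT; lumi read. Norm: DMSO = 0%, 10 uM staurosporine = 100%. Hill-fit AC50 from qHTS conc-response.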

Nc1ccccc1[N+](=O)[O-]
inactive: Potency [1] > 92 µM | Potency [2] > 92 µM | Potency [3] > 92 µM | Potency [4] > 92 µM | Potency [5] > 92 µM | Potency [6] > 92 µM | activity change, negative = cytotoxicity [7] -9.35% | Potency [8] | Potency [9] | Potency [10] | Potency [11] | Potency [12] | Potency [13] | Potency [14] | caspase-3 activation [15] -0.598% | outcome [16] | outcome [17] | outcome [18]

NC(N)=S
inactive: Potency [1] > 92 µM | Potency [2] > 92 µM | Potency [3] > 92 µM | Potency [4] > 92 µM | Potency [5] > 92 µM | Potency [6] > 92 µM | outcome [19] | activity change, negative = cytotoxicity [7] 7.78% | Potency [9] | Potency [10] | Potency [11] | Potency [14] | caspase-3 activation [15] 0.321% | outcome [16] | outcome [17] | outcome [20]

COc1ccc(N=[N+]([O-])c2ccc(OC)cc2)cc1
inactive: Potency [1] > 92 µM | Potency [2] > 92 µM | Potency [3] > 92 µM | Potency [4] > 92 µM | Potency [5] > 92 µM | Potency [6] > 92 µM | outcome [19] | activity change, negative = cytotoxicity [7] -19% | Potency [9] | Potency [11] | Potency [12] | Potency [13] | Potency [14] | caspase-3 activation [15] -8.89% | outcome [17] | outcome [18] | outcome [20]

O=[N+]([O-])c1c(Cl)cc(Cl)cc1Cl
inactive: Potency [1] > 92 µM | Potency [2] > 92 µM | Potency [3] > 92 µM | Potency [4] > 92 µM | Potency [5] > 92 µM | Potency [6] > 92 µM | outcome [19] | activity change, negative = cytotoxicity [7] 3.57% | Potency [9] | Potency [10] | Potency [11] | Potency [12] | Potency [13] | Potency [14] | caspase-3 activation [15] 0.558% | outcome [17] | outcome [18] | outcome [20]

CC(C)C=O
inactive: Potency [1] > 92 µM | Potency [2] > 92 µM | Potency [3] > 92 µM | Potency [4] > 92 µM | Potency [5] > 92 µM | Potency [6] > 92 µM | outcome [19] | activity change, negative = cytotoxicity [7] -13.8% | Potency [9] | Potency [10] | Potency [11] | Potency [13] | Potency [14] | caspase-3 activation [15] 0.00972% | outcome [16] | outcome [17] | outcome [18] | outcome [20]

O=C(O)c1ccccc1C(=O)O
inactive: Potency [1] > 92 µM | Potency [2] > 92 µM | Potency [3] > 92 µM | Potency [4] > 92 µM | Potency [5] > 92 µM | Potency [6] > 92 µM | activity change, negative = cytotoxicity [7] 1.25% | Potency [8] | Potency [9] | Potency [10] | Potency [11] | Potency [12] | Potency [13] | Potency [14] | caspase-3 activation [15] 2.22% | outcome [16] | outcome [17] | outcome [18]

C=CCOC(=O)CCCCCCCC
inactive: Potency [1] > 92 µM | Potency [2] > 92 µM | Potency [3] > 92 µM | Potency [4] > 92 µM | Potency [5] > 92 µM | Potency [6] > 92 µM | outcome [19] | activity change, negative = cytotoxicity [7] 9.38% | Potency [9] | Potency [10] | Potency [11] | Potency [13] | Potency [14] | caspase-3 activation [15] -0.392% | outcome [16] | outcome [18]

Cc1cc(C2(c3cc(C)c(O)cc3C)OS(=O)(=O)c3ccccc32)c(C)cc1O
inactive: Potency [1] > 92 µM | Potency [2] > 92 µM | Potency [3] > 92 µM | Potency [4] > 92 µM | Potency [5] > 92 µM | Potency [6] > 92 µM | activity change, negative = cytotoxicity [7] -2.09% | Potency [8] | Potency [9] | Potency [10] | Potency [11] | Potency [12] | Potency [13] | Potency [14] | caspase-3 activation [15] 2.78% | outcome [16] | outcome [17] | outcome [18] | outcome [20]

O=Cc1ccccc1Cl
inactive: Potency [1] > 92 µM | Potency [2] > 92 µM | Potency [3] > 92 µM | Potency [4] > 92 µM | Potency [5] > 92 µM | Potency [6] > 92 µM | outcome [19] | activity change, negative = cytotoxicity [7] -4.91% | Potency [9] | Potency [10] | Potency [11] | Potency [12] | Potency [13] | Potency [14] | outcome [16] | outcome [17] | outcome [18] | outcome [20]

CC(C)(O)C(=O)O
inactive: Potency [1] > 92 µM | Potency [2] > 92 µM | Potency [3] > 92 µM | Potency [4] > 92 µM | Potency [5] > 92 µM | Potency [6] > 92 µM | outcome [19] | activity change, negative = cytotoxicity [7] 4.75% | Potency [9] | Potency [10] | Potency [11] | Potency [12] | Potency [13] | Potency [14] | caspase-3 activation [15] -0.979% | outcome [16] | outcome [17] | outcome [18] | outcome [20]

CCCCC(CC)CO (stereo not given)
inactive: Potency [1] > 92 µM | Potency [2] > 92 µM | Potency [3] > 92 µM | Potency [4] > 92 µM | Potency [5] > 92 µM | Potency [6] > 92 µM | activity change, negative = cytotoxicity [7] -1.19% | Potency [8] | Potency [9] | Potency [10] | Potency [11] | Potency [12] | Potency [13] | Potency [14] | caspase-3 activation [15] 0.69% | outcome [16] | outcome [17] | outcome [18] | outcome [20]

COC(=O)c1ccccc1
inactive: Potency [1] > 92 µM | Potency [2] > 92 µM | Potency [3] > 92 µM | Potency [4] > 92 µM | Potency [5] > 92 µM | Potency [6] > 92 µM | activity change, negative = cytotoxicity [7] -10.2% | Potency [8] | Potency [9] | Potency [10] | Potency [11] | Potency [12] | Potency [13] | Potency [14] | caspase-3 activation [15] 2.94% | outcome [16] | outcome [17] | outcome [18] | outcome [20]
